Bioassay records as filed in PubChem BioAssay.
BRCA1 expr act: increases BRCA1 expression; MCF7-BRCA1-FFLuc reporter, luminescence, 48 h; response scale: scaled: vehicle 0%, 10 µM genistein 100%; Potency, µM (series often up to 46.1 µM), most hits filed as activators; hit rate 1.1% among 380,000; AID 624202; further: nearly all actives have a fitted effect of over 80% in size
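Using MCF7 cells harboring a BRCA1 firefly luciferase reporter, plated 2 h before compound pinning, the screen measured luminescence after 48 h incubation. Responses were normalized to DMSO and 10 microM genistein, then fitted for concentration-effect.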
rTrxR1 inhibitor: rat TrxR1 inhibition. O89049. recombinant rTrxR1, NADPH fluorescence consumption, selenite substrate. Potency, µM (doses to about 114 µM), usual class: inhibitors. hit rate 1% among 390,000. AID 588453; further: nearly all actives have a fitted effect of over 65% in size
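Rat TrxR1 (90 nM in the dispensed reagent) was pre-reduced with 400 uM NADPH for 5 min at room temperature, then incubated with compound for 15 min. After 400 uM selenite was added, NADPH fluorescence (Ex 340/Em 450 nm) was followed for 8 min.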
Giardia kill: Giardia lamblia killing; hit rate 0.15% among 340,000; Giardia lamblia trophozoite viability; activity change, % at 7.66 µM, hits read low; AID 540267; in the data active means activity change below about -80%; inconclusive means between about -30% and that limit;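 further: parasites exposed to compound for two days anaerobically before the ATP read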
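Compounds were tested on trophozoites seeded at 100 cells/well and held 48 hrs at 37 deg C anaerobically. An ATP-based luminescent kit measured the remaining live cells.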
TrxR1 substrate: is turned over as a substrate by rat TrxR1. hit rate 0.01% among 390,000. AID 588456. purified TrxR1 substrate turnover, NADPH consumption readout. Potency, µM (doses to about 114 µM). O89049; further: nearly all actives have a fitted effect of over 50% in size
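Rat TrxR1, dispensed at 90 nM, was prereduced with 400 uM NADPH (final) for 5 min at ~22 deg C, then incubated with compound 15 min before 400 uM selenite. A first-read NADPH fluorescence drop versus no-compound background flagged substrates.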
IL2 activator: IL-2 activation; IL-2 activation reporter assay, cell-based qHTS; stimulated with anti-CD3/CD4/CD28 beads; in transgenic mouse T cells; hit rate 0.065% among 360,000; activation, % (series mostly up to about 46 µM); in the data active means activation above about 50%; inconclusive means mostly about 30% to 49%
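Readout: EGFP and DsRed signals by fluorescent plate cytometry. Unstimulated transgenic mouse T cells received compound 60 min before antibody-bead stimulation, then incubated 18 h at 37 degrees C.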
mIDH1 inhibitor: blocks human mutant IDH1 R132H enzyme. Potency, µM (top dose mostly 76.6 µM), usual class: inhibitors. O75874. hit rate 0.093% among 390,000. IDH1-R132H enzyme, NADPH consumption, diaphorase/resazurin fluorescence. AID 602179; further: nearly all actives have a fitted effect of over 65% in size
Target sequence (O75874 whole entry R132H, stated change not applied): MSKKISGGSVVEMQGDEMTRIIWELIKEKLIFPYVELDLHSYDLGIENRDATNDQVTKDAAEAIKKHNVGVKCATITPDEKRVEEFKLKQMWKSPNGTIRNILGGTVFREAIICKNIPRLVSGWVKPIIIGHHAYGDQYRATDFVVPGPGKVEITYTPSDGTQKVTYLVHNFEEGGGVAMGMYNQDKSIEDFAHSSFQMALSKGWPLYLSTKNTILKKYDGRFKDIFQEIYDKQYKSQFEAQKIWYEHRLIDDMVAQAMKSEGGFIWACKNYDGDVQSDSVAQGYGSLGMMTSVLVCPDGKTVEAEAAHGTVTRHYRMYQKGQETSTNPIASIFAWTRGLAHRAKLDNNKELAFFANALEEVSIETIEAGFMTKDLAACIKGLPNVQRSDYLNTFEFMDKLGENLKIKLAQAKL
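IDH1-R132H (0.5 ug/mL) preincubated 30 min with compound, then NADPH (0.016 mM) and alpha-KG (2 mM) added; 80 min at RT, pH 7.5. Remaining NADPH coupled via diaphorase/resazurin to fluorescence (540/590 nm); concentration-response curves normalized to no-enzyme control.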
Numbers stand for hits; - = inactive; ? = inconclusive; . = not tested or not shown; ! = not active in a repeat; [ ] = dose if it differs, or a comment. Sampled rows, rich in hits. Any-hit rate of the full collection: about 2.2%. Unless noted, the call rests on the fitted dose curve; in most records, active means well fitted curve in the direction sought with a large enough effect; inconclusive means small, poorly fitted or top-dose-only effect, or another doubt; inactive means no such curve, though single readings can be large; an effect the other way counts as inactive or inconclusive.

SMILES	BRCA1 expr act	rTrxR1 inhibitor	Giardia kill	TrxR1 substrate	IL2 activator	mIDH1 inhibitor
CC1CCc2c(sc(NC(=O)C3=COCCO3)c2C(N)=O)C1 (configuration not stated)	7.1µM	-	-	-	-	-
Cn1c(-c2ccc(CN3CCCCC3)o2)nc2ccccc21	3.2µM	-	-	-	-	-
CC(=O)c1ccc(OC(C)c2nc3ccccc3s2)cc1 (configuration not stated)	6.31µM	-	-	-	-	-
O=C(Nc1ncc(Cc2ccccc2Cl)s1)c1ccc2c(c1)CC(c1ccccc1)OC2=O (configuration not stated)	.	-	.	-	.	-
COc1ccc2nc3oc(C(=O)N4CCCCC4)cc3cc2c1	7.08µM	-	-	-	-	-
COc1ccc(OC)c(CNS(=O)(=O)c2cc(-c3onc(C)c3C)ccc2C)c1	.	-	.	-	.	-
CCCCN1CC[C@H]2C=CC[C@@H](C(=O)NC3CCCCC3)[C@H]2C1=O	.	-	.	-	.	.
O=C(CNC(=O)c1ccccc1F)N/N=C/c1cccs1	10µM	?	-	-	-	-
Cc1ccccc1NC(NC(=O)OCCn1c([N+](=O)[O-])cnc1C)C(Cl)(Cl)Cl (configuration not stated)	-	-	-82	-	-	-
Fc1cccc(CSc2nc(NCCc3ccccc3)c3ccccc3n2)c1	.	-	.	-	.	-
COCCCNC(=O)c1ccc(Cn2c(=O)c3ccccc3n(CC(=O)Nc3c(C)cccc3C)c2=O)cc1	-	-	.	-	.	-
CC(C)(C)n1ncc2c(=O)n(Cc3ccc(SC(F)(F)F)cc3)cnc21	.	-	.	-	.	.
CCC(=O)Oc1ccc2c(c1)O/C(=C\c1ccco1)C2=O	-	79µM	-	-	-	-
CCOc1ccc2c(c1)sc(=NC(=O)C1CC1)n2C	2.82µM	-	-	-	-	-
CCCC(=O)Nc1ccc(C(=O)COC(=O)C2CC2)cc1	10µM	-	-	-	-	-
CC(C)(C)c1ccc(C(=O)Nc2ccc(C=C(C#N)C#N)cc2)cc1	-	3.2µM	-	-	-	-
CCCOc1ccccc1NC(=O)/C=C/C(N)=O	-	12.6µM	-	-	-	-
Cc1ccc(CNC(=O)[C@]2(C(F)(F)F)C[C@H](CCc3ccccc3)CCCO2)o1	.	?	-	-	.	.
CNC(=S)N/N=C(\C)c1ccc(N2CCOCC2)cc1	8.9µM	?	-	-	-	-
Cc1cc(C)n(S(=O)(=O)c2ccccc2[N+](=O)[O-])n1	-	-	-86.9	-	-	-
O=[N+]([O-])c1ccc(/C=N/Nc2nc(N3CCCC3)nc(N3CCCC3)n2)o1	-	-	-95	-	-	-
Cc1ccc(NC(=O)CCc2c(C)nc3c(-c4ccccc4)c(C)nn3c2C)c(C)c1	-	-	.	-	.	-
CCN(CC)c1ccc(S(=O)(=O)N2CCOCC2)cc1NC(=O)COC(=O)/C=C/c1ccc(C)o1	-	70.8µM	-	-	-	-
O=C(Cc1ccccc1)N(Cc1cccnc1)c1nc2ccc(F)cc2s1	.	-	.	-	.	-
O=C(O)c1ccc(C[n+]2c(-c3ccccc3)csc2Nc2ccccc2)cc1	-	-	-	-	-	-
SMILES	BRCA1 expr act	rTrxR1 inhibitor	Giardia kill	TrxR1 substrate	IL2 activator	mIDH1 inhibitor
O=C(Nc1cccc2nsnc12)c1cccs1	7.08µM!	-	-	-	-	-
CCc1nnc(NC(=O)c2ccc3c(c2)C(=O)N(C(C)(C)C)C3=O)s1	14µM	-	-	-	-	-
CC(C)c1cc(NC(=O)CCl)on1	-	50.1µM	-	-	-	-
O=C(Nc1c(C(=O)N2CCN(c3ccc(F)cc3)CC2)oc2ccccc12)c1c(F)cccc1F	-	-	.	-	.	-
CSCc1ccc(C(=O)N2CCCC(Nc3ccc4c(c3)OCCO4)C2)o1 (configuration not stated)	-	-	-	-	-	-
COc1cc(C)ccc1OCc1cc(C(=O)NCc2ccncc2)no1	7.94µM	-	?	-	-	-
Cc1ccc(-n2ncc(C(=O)NCc3ccc4c(c3)OCO4)c2C2CCN(C(=O)OC(C)(C)C)CC2)cc1C	.	-	.	-	.	-
Cc1ccc(S(=O)(=O)c2nc(-c3ccccc3)oc2SCC(=O)NC2CCCCC2)cc1	.	-	.	-[2.29 µM]	.	-
N=c1c(S(=O)(=O)c2ccc(Cl)cc2)cc2c(=O)n3ccccc3nc2n1Cc1cccnc1	-	-	-	-	151	-
CCc1cccc(CC)c1NC(=O)c1cc(S(=O)(=O)N2CCc3ccccc32)cn1C	.	-	.	-	.	-
